Measured values taken from PubChem BioAssay (EPA / NIEHS).
Where “and” joins values, the source holds several entries; their conditions need not be identical. Equal entries are not always repeated. The source holds several records for some structures; these can differ, active in one and inactive in another. Calls of active or inactive are those of the source. How the source made its calls: active means hit-call score of the fitted dose curve at least 0.9, where 1 is the maximum; inactive means score below 0.9.

Legend:
[1] = read-out: Interleukin-6 (IL6), IL6 (gene 3569); assay: BSK_CASM3C_IL6: BioMAP Diversity Plus: CASM3C Assay for Interleukin-6 (IL6) Biomarker Activity for (AID 2283040); settings: primary human coronary artery smooth muscle cells; actives raise or lower the signal
[2] = read-out: Tissue plasminogen activator (tPA), PLAT (gene 5327); assay: BSK_BE3C_tPA: BioMAP Diversity Plus: BE3C Assay for Tissue plasminogen activator (tPA) Biomarker Activity (AID 2283041); settings: primary human bronchial epithelial cells; actives raise or lower the signal
How it was run: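 Bidirectional curve fitting relative to DMSO defined activity, with tPA detected by ELISA in chemically treated human bronchial epithelial primary cells at 24 hours.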

[3] = read-out: Interleukin-8 (IL8), CXCL8 (gene 3576); assay: BSK_CASM3C_IL8: BioMAP Diversity Plus: CASM3C Assay for Interleukin-8 (IL8) Biomarker Activity (AID 2283042); settings: primary human coronary artery smooth muscle cells; actives raise or lower the signal;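 further: IL-8 protein level quantified by ELISA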
[4] = read-out: Human Leukocyte Antigen - DR isotype (HLADR), HLA-DRA (gene 3122); assay: BSK_CASM3C_HLADR: BioMAP Diversity Plus: CASM3C Assay for Human Leukocyte Antigen - DR isotype (HLADR) Biomarker Activity (AID 2283043); settings: primary human coronary artery smooth muscle cells; actives raise or lower the signal;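 further: cell-surface HLA-DR protein level quantified by ELISA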
[5] = read-out: Macrophage colony-stimulating factor (MCSF), CSF1 (gene 1435); assay: BSK_CASM3C_MCSF: BioMAP Diversity Plus: CASM3C Assay for Macrophage colony-stimulating factor (MCSF) Biomarker Activity (AID 2283044); settings: primary human coronary artery smooth muscle cells; actives raise or lower the signal;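 further: M-CSF protein amount quantified by ELISA after 24 h exposure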
[6] = read-out: Low-density lipoprotein receptor (LDLR), LDLR (gene 3949); assay: BSK_CASM3C_LDLR: BioMAP Diversity Plus: CASM3C Assay for Low-density lipoprotein receptor (LDLR) Biomarker Activity (AID 2283045); settings: primary human coronary artery smooth muscle cells; actives raise or lower the signal;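 further: LDLR protein level on the cell surface quantified by ELISA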
[7] = read-out: Monocyte Chemoattractant Protein-1 (MCP1), CCL2 (gene 6347); assay: BSK_CASM3C_MCP1: BioMAP Diversity Plus: CASM3C Assay for Monocyte Chemoattractant Protein-1 (MCP1) Biomarker Activity (AID 2283046); settings: primary human coronary artery smooth muscle cells; actives raise or lower the signal;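 further: MCP-1 level quantified by ELISA 24 h after dosing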
[8] = BSK_CASM3C_Proliferation: Cell Proliferation Assessment in the BioMAP Diversity Plus: CASM3C Assay (AID 2283047); settings: primary human coronary artery smooth muscle cells;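 further: sulforhodamine B total protein stain as relative cell number at 560 nm; sub-confluent cells exposed 48 h before staining; fitted both ways against DMSO so gain or loss of cell number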
[9] = read-out: Monokine induced gamma interferon (MIG), CXCL9 (gene 4283); assay: BSK_CASM3C_MIG: BioMAP Diversity Plus: CASM3C Assay for Monokine induced gamma interferon (MIG) Biomarker Activity (AID 2283048); settings: primary human coronary artery smooth muscle cells; actives raise or lower the signal;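 further: MIG protein level measured by ELISA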
[10] = read-out: serum amyloid A (SAA), SAA1 (gene 6288); assay: BSK_CASM3C_SAA: BioMAP Diversity Plus: CASM3C Assay for serum amyloid A (SAA) Biomarker Activity (AID 2283049); settings: primary human coronary artery smooth muscle cells; actives raise or lower the signal;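 further: SAA protein level quantified by ELISA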
[11] = BSK_CASM3C_SRB: Viability Assessment in the BioMAP Diversity Plus: CASM3C Assay (AID 2283050); settings: primary human coronary artery smooth muscle cells;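 further: total protein by SRB staining as cytotoxicity measure in parallel cultures; cells exposed to compound for 24 h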
[12] = read-out: Thrombomodulin, THBD (gene 7056); assay: BSK_CASM3C_Thrombomodulin: BioMAP Diversity Plus: CASM3C Assay for Thrombomodulin Biomarker Activity (AID 2283051); settings: primary human coronary artery smooth muscle cells; actives raise or lower the signal;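 further: thrombomodulin protein level measured by ELISA 24 h after dosing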
[13] = read-out: Tissue Factor, F3 (gene 2152); assay: BSK_CASM3C_TissueFactor: BioMAP Diversity Plus: CASM3C Assay for Tissue Factor Biomarker Activity (AID 2283052); settings: primary human coronary artery smooth muscle cells; actives raise or lower the signal;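 further: cell surface tissue factor protein level read by ELISA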
[14] = read-out: Urokinase-type plasminogen activator receptor (uPAR), PLAUR (gene 5329); assay: BSK_CASM3C_uPAR: BioMAP Diversity Plus: CASM3C Assay for Urokinase-type plasminogen activator receptor (uPAR) Biomarker Activity (AID 2283054); settings: primary human coronary artery smooth muscle cells; actives raise or lower the signal;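 further: cell-surface uPAR protein level quantified by ELISA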
[15] = read-out: Vascular cell adhesion molecule 1 (VCAM1), VCAM1 (gene 7412); assay: BSK_CASM3C_VCAM1: BioMAP Diversity Plus: CASM3C Assay for Vascular cell adhesion molecule 1 (VCAM1) Biomarker Activity (AID 2283055); settings: primary human coronary artery smooth muscle cells; actives raise or lower the signal;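 further: VCAM-1 protein level quantified by ELISA on the cells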
[16] = read-out: Collagen III, COL3A1 (gene 1281); assay: BSK_hDFCGF_CollagenIII: BioMAP Diversity Plus: hDFCGF Assay for Collagen III Biomarker Activity (AID 2283056); settings: primary human foreskin fibroblasts; actives raise or lower the signal
How it was run: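 ELISA read-out of collagen III from human skin fibroblast cultures sampled 24 h post-dosing. Values were derived by bidirectional fitting relative to the DMSO vehicle control.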

[17] = read-out: Epidermal growth factor receptor (EGFR), EGFR (gene 1956); assay: BSK_hDFCGF_EGFR: BioMAP Diversity Plus: hDFCGF Assay for Epidermal growth factor receptor (EGFR) Biomarker Activity (AID 2283057); settings: primary human foreskin fibroblasts; actives raise or lower the signal
How it was run: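 Measured by ELISA: EGFR levels on primary human foreskin fibroblasts 24 h after chemical treatment, analysed relative to DMSO with bidirectional fitting.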

[18] = read-out: Interleukin-8 (IL8), CXCL8 (gene 3576); assay: BSK_hDFCGF_IL8: BioMAP Diversity Plus: hDFCGF Assay for Interleukin-8 (IL8) Biomarker Activity (AID 2283058); settings: primary human foreskin fibroblasts; actives raise or lower the signal
How it was run: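 Cells used are human skin primary fibroblasts. Chemical is added, cultures run 24 h, then IL-8 is quantified by ELISA, and gain or loss versus DMSO control is fitted in both directions.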

[19] = BSK_hDFCGF_Proliferation: Cell Proliferation Assessment in the BioMAP Diversity Plus: hDFCGF Assay (AID 2283059); settings: primary human foreskin fibroblasts;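 further: curves fitted for both rise and fall of signal versus DMSO baseline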
How it was run: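 Primary human foreskin fibroblasts, sub-confluent; […]; 10% TCA fix, 0.1% SRB stain, A560 total protein. Gain/loss fitted bidirectionally vs DMSO control.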

[20] = read-out: Interferon-gamma inducible Protein 10 (IP10), CXCL10 (gene 3627); assay: BSK_hDFCGF_IP10: BioMAP Diversity Plus: hDFCGF Assay for Interferon-gamma inducible Protein 10 (IP10) Biomarker Activity (AID 2283053); settings: primary human foreskin fibroblasts; actives raise or lower the signal
How it was run: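 IP-10 levels, quantified by ELISA, are taken from human foreskin fibroblast cultures 24 h after chemical treatment, with DMSO serving as negative control and baseline for bidirectional analysis.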

Measured: AC50

CC(Cl)COP(=O)(OCC(C)Cl)OCC(C)Cl (centres undefined)
active: [8] 159 nM
inactive: [1] | [2] | [3] | [4] | [5] | [6] | [7] | [9] | [10] | [11] | [12] | [13] | [14] | [15] | [16] | [17] | [18] | [19]

c1ccc(Nc2cccc3ccccc23)cc1
active: [1] 13.4 µM and 12.9 µM | [2] 30.6 µM and 32.2 µM | [5] 20 µM and 149 nM | [7] 29.9 µM and 28.9 µM | [8] 7.17 µM and 25.9 µM | [11] 31.3 µM | [12] 10.1 µM and 7.36 µM | [13] 2.1 µM | [20] 30.3 µM and 34.6 µM | [14] 10.5 µM | [15] 7.35 µM | [17] 32.5 µM | [19] 9.99 µM and 12.2 µM
inactive: [3] | [4] | [6] | [9] | [10] | [11] | [13] | [14] | [15] | [17]

CC1=CC=C(C(C)C)CC1
inactive: [1] | [2] | [3] | [4] | [5] | [6] | [7] | [8] | [9] | [10] | [11] | [12] | [13] | [20] | [14] | [15] | [17] | [18] | [19]

Clc1cc(Cl)c(Cl)c(Cl)c1Cl
inactive: [1] | [2] | [3] | [4] | [5] | [6] | [7] | [8] | [9] | [10] | [11] | [12] | [13] | [14] | [15] | [16] | [17] | [19]

CC(c1cc(C(C)(C)C)cc(C(C)(C)C)c1O)c1cc(C(C)(C)C)cc(C(C)(C)C)c1O
inactive: [1] | [2] | [3] | [4] | [5] | [6] | [7] | [8] | [9] | [10] | [11] | [12] | [13] | [20] | [14] | [15] | [16] | [17] | [19]

CCNc1nc(NC(C)(C)C)nc(OC)n1
inactive: [1] | [2] | [3] | [4] | [5] | [6] | [7] | [8] | [9] | [10] | [11] | [12] | [13] | [20] | [14] | [15] | [17] | [19]

CCCCC1C(=O)N(c2ccccc2)N(c2ccccc2)C1=O
inactive: [1] | [2] | [3] | [4] | [5] | [6] | [7] | [8] | [9] | [10] | [11] | [12] | [13] | [14] | [15] | [16] | [17] | [18] | [19]

CCCCCCCCC(CO)CCCCCC (centres undefined)
inactive: [1] | [2] | [3] | [4] | [5] | [6] | [7] | [8] | [9] | [10] | [11] | [12] | [13] | [14] | [15] | [17] | [18]
active: [16] 4.17 µM | [19] 4.06 µM

C=CC(=O)OCCCCCCOC(=O)C=C
inactive: [2] | [10] | [12] | [17]
active: [1] 14.2 µM | [3] 10.1 µM | [4] 10.5 µM | [5] 18 µM | [6] 20 µM | [7] 34 µM | [8] 20000 nM | [9] 23.3 µM | [11] 20 µM | [13] 1.43 µM | [20] 2.12 µM | [14] 29.4 µM | [15] 10.8 µM | [19] 1.72 µM

C[N+](C)(C)CCCNS(=O)(=O)C(F)(F)C(F)(F)C(F)(F)C(F)(F)C(F)(F)C(F)(F)C(F)(F)C(F)(F)F
inactive: [1] | [3] | [4] | [5] | [7] | [8] | [9] | [10] | [11] | [12] | [13] | [14] | [15] | [17]
active: [2] 17.1 µM and 18.5 µM | [5] 16.8 µM | [6] 19.5 µM and 26.4 µM | [10] 7.89 µM | [12] 30 µM | [19] 1.44 µM and 220 nM

COc1ccc(C(=O)/C(Br)=C\C(=O)O)cc1
inactive: [2] | [10] | [12] | [17]
active: [1] 20 µM and 23.2 µM | [2] 4.45 µM | [3] 35.4 µM and 29.1 µM | [4] 6.86 µM and 20.6 µM | [5] 20 µM and 29.7 µM | [6] 13.2 µM and 26.7 µM | [7] 30 µM and 31.1 µM | [8] 4.88 µM and 24.3 µM | [9] 29.2 µM and 31 µM | [10] 11.4 µM | [11] 23.8 µM and 28.8 µM | [13] 4.22 µM and 11.4 µM | [14] 13.4 µM and 30.6 µM | [15] 12 µM and 20 µM | [17] 29.1 µM | [19] 29.4 µM and 20 µM

Nc1cccc(N)n1
inactive: [1] | [2] | [3] | [4] | [5] | [6] | [7] | [8] | [9] | [10] | [11] | [12] | [13] | [20] | [14] | [15] | [17] | [19]

CCCCCCC=O
active: [8] 220 nM
inactive: [1] | [2] | [3] | [4] | [5] | [6] | [7] | [9] | [10] | [11] | [12] | [13] | [14] | [15] | [16] | [17] | [18] | [19]
